Measured values: ChEMBL document CHEMBL1961873, “Compounds: GSK PKIS; Assays: Nanosyn kinase panel” (2012)

How the values were obtained:
[1] = target: Sphingosine kinase 1 (Homo sapiens) (UniProt Q9NYA1); details: at 1 µM;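 also: mean SPHK1 inhibition value reported from the GSK PKIS kinase panel screen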
[2] = target: T1, Sphingosine kinase 2 (Homo sapiens) (UniProt Q9NRA0); details: at 0.1 µM
T1 sequence (whole entry): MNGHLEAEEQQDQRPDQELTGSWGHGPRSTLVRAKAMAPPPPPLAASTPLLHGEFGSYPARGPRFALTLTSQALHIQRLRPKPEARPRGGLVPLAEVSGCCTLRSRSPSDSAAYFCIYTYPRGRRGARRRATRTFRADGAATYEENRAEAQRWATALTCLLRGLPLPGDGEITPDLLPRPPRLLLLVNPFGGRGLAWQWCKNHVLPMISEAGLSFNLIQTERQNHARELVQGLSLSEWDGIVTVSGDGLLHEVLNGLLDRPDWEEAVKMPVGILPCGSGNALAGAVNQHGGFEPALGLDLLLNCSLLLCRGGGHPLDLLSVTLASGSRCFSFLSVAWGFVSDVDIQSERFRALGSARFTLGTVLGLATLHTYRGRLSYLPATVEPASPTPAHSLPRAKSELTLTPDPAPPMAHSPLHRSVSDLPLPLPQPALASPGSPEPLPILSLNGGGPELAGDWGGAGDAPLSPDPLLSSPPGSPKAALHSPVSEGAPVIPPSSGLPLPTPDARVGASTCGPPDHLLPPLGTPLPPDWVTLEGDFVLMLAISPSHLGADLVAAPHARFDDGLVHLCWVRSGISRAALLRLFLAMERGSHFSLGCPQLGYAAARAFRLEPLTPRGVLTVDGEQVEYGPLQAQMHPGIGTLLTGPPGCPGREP

[3] = target: T1, Sphingosine kinase 2 (Homo sapiens); details: at 1 µM
[4] = target: Casein kinase II subunit alpha (Homo sapiens) (UniProt P68400); details: at 0.1 µM
[5] = target: Casein kinase II subunit alpha (Homo sapiens) (UniProt P68400); details: at 1 µM
[6] = target: T2, Inhibitor of nuclear factor kappa-B kinase subunit alpha (Homo sapiens) (UniProt O15111); details: at 0.1 µM
T2 sequence (whole entry): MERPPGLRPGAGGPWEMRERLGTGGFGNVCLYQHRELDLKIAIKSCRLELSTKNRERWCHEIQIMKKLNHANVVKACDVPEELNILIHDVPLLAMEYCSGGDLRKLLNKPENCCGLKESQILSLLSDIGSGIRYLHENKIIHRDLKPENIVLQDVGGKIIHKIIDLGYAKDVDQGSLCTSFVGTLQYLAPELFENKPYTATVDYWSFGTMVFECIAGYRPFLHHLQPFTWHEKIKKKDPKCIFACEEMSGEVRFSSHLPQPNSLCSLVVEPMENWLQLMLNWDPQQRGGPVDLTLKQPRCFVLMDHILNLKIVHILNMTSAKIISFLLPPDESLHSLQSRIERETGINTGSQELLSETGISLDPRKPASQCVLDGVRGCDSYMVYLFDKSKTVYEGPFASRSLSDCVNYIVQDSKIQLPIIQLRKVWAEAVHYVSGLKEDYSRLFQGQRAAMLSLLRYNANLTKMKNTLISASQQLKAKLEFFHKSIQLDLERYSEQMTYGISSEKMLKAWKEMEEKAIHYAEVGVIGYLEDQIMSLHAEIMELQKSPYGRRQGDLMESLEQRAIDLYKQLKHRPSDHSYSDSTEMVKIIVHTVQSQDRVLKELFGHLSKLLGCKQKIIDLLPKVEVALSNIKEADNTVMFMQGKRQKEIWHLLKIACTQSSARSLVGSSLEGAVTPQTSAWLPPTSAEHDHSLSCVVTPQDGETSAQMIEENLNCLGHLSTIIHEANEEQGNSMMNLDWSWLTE

[7] = target: T2, Inhibitor of nuclear factor kappa-B kinase subunit alpha (Homo sapiens); details: at 1 µM
[8] = target: T3, Inhibitor of nuclear factor kappa-B kinase subunit beta (Homo sapiens) (UniProt O14920); details: at 0.1 µM
T3 sequence (whole entry): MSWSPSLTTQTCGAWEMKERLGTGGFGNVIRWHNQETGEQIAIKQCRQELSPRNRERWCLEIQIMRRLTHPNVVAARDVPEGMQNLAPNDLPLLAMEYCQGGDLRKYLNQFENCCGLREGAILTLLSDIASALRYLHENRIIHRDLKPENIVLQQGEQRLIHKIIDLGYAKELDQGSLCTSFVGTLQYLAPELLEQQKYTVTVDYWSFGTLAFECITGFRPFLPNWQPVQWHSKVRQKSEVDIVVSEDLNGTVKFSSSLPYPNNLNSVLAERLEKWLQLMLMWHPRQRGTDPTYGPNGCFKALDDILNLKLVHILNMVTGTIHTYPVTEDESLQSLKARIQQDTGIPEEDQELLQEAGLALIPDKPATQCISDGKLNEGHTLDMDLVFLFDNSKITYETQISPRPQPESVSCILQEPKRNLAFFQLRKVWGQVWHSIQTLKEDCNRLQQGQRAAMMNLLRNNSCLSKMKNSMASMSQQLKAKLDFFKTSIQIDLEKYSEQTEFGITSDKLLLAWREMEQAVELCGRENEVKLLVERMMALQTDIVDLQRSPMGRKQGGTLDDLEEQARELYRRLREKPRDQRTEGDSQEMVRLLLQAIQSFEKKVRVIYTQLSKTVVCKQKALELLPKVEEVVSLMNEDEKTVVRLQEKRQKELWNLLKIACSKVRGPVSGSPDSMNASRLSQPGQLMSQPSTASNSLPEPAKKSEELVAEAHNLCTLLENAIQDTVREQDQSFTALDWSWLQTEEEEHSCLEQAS

[9] = target: T3, Inhibitor of nuclear factor kappa-B kinase subunit beta (Homo sapiens); details: at 1 µM
[10] = target: T4, Inhibitor of nuclear factor kappa-B kinase subunit epsilon (Homo sapiens) (UniProt Q14164); details: at 0.1 µM
T4 sequence (whole entry): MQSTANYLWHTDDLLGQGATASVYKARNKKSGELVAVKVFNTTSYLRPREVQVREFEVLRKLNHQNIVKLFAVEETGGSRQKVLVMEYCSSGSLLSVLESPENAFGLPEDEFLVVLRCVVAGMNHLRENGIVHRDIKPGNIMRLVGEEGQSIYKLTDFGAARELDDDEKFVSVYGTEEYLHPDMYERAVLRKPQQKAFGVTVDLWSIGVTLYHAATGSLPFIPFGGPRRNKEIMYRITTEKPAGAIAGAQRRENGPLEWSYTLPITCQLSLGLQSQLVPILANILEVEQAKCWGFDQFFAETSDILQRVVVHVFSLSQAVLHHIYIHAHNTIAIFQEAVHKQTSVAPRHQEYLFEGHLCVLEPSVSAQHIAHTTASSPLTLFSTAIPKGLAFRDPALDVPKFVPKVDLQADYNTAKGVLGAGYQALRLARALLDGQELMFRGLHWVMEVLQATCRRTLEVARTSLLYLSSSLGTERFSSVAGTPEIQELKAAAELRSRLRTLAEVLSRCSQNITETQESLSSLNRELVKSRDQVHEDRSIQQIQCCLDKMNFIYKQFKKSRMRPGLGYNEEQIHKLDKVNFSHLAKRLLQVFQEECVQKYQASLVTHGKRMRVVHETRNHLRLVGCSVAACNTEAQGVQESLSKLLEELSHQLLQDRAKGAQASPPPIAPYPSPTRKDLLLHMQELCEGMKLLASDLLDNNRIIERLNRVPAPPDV

[11] = target: T4, Inhibitor of nuclear factor kappa-B kinase subunit epsilon (Homo sapiens); details: at 1 µM
[12] = target: T5, Serine/threonine-protein kinase Nek1 (Homo sapiens) (UniProt Q96PY6); details: at 0.1 µM
T5 sequence (whole entry): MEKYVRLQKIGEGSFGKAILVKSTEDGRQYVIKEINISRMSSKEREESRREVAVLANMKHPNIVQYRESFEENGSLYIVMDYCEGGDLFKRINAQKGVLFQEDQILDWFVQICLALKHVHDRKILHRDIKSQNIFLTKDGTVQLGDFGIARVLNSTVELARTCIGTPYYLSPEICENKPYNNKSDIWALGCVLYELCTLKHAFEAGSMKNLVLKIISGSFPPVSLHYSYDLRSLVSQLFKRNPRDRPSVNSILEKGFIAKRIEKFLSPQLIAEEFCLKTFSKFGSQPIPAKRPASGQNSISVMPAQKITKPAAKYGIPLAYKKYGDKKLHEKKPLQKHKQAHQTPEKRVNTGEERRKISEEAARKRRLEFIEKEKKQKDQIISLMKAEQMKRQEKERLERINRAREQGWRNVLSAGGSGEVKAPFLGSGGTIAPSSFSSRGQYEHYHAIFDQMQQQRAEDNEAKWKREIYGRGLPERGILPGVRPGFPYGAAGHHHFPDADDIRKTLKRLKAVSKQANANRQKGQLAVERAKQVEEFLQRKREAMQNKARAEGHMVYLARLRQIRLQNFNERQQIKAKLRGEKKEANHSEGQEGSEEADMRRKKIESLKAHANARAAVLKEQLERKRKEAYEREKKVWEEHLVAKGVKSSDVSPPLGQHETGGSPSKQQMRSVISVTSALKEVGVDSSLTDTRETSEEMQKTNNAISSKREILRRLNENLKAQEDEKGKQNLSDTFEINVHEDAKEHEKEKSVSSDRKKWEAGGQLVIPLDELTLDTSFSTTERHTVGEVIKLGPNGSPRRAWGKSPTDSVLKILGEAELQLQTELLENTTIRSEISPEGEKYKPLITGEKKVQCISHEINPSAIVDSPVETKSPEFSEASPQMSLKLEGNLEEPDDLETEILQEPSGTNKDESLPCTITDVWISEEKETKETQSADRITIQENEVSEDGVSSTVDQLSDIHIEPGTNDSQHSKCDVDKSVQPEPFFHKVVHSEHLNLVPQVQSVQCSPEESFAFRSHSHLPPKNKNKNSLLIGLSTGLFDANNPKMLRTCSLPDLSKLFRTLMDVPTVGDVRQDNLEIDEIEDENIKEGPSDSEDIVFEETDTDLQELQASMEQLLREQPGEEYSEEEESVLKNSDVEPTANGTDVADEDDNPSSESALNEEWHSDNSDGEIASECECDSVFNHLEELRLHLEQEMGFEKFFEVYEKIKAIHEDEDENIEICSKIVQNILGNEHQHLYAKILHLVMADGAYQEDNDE

[13] = target: T5, Serine/threonine-protein kinase Nek1 (Homo sapiens); details: at 1 µM
[14] = target: T6, Serine/threonine-protein kinase Nek2 (Homo sapiens) (UniProt P51955); details: at 0.1 µM
T6 sequence (whole entry): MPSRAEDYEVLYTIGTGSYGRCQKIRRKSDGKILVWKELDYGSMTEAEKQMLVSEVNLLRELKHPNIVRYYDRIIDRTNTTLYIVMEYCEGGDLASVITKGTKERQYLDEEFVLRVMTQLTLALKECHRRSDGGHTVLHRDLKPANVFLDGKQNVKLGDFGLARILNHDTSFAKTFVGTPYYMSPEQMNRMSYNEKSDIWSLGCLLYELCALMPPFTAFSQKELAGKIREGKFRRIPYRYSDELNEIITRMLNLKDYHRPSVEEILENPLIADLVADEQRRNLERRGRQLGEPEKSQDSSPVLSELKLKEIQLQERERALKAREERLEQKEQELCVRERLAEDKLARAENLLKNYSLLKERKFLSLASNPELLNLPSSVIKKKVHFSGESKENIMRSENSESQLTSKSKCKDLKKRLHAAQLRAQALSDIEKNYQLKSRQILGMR

[15] = target: T6, Serine/threonine-protein kinase Nek2 (Homo sapiens); details: at 1 µM
[16] = target: Serine/threonine-protein kinase Nek6 (Homo sapiens) (UniProt Q9HC98); details: at 0.1 µM
[17] = target: Serine/threonine-protein kinase Nek6 (Homo sapiens) (UniProt Q9HC98); details: at 1 µM
[18] = target: Serine/threonine-protein kinase Nek7 (Homo sapiens) (UniProt Q8TDX7); details: at 0.1 µM
[19] = target: Serine/threonine-protein kinase Nek7 (Homo sapiens) (UniProt Q8TDX7); details: at 1 µM
[20] = target: T7, Serine/threonine-protein kinase Nek9 (Homo sapiens) (UniProt Q8TD19); details: at 0.1 µM;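 also: reported value is the mean percent inhibition of NEK9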
T7 sequence (whole entry): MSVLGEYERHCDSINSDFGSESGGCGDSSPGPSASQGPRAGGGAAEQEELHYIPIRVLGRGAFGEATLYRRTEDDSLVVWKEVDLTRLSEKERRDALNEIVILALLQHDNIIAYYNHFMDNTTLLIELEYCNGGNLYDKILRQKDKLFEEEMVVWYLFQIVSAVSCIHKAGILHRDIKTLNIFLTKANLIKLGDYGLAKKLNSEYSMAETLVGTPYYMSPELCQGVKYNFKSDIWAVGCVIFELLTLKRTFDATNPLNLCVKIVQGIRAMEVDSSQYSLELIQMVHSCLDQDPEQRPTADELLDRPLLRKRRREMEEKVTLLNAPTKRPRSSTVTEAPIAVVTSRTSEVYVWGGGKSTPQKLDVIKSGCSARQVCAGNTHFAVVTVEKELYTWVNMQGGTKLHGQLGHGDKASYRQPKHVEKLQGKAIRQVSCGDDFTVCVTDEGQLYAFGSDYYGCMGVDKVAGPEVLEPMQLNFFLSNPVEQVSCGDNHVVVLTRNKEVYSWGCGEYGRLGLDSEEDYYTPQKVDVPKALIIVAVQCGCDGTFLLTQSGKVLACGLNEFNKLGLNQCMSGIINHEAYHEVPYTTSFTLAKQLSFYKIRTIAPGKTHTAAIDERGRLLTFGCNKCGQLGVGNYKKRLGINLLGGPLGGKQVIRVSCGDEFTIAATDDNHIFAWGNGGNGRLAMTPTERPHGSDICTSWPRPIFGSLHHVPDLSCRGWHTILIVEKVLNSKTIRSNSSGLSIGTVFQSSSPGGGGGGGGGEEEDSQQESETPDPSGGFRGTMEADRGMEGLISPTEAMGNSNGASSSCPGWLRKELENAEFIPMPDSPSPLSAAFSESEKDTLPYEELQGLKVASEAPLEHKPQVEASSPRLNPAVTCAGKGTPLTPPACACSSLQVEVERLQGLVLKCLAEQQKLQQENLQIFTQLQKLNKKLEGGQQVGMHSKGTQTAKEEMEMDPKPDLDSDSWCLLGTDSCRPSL

Chain of Serine/threonine-protein kinase Nek7 (Homo sapiens) (Q8TDX7 whole entry, looked up): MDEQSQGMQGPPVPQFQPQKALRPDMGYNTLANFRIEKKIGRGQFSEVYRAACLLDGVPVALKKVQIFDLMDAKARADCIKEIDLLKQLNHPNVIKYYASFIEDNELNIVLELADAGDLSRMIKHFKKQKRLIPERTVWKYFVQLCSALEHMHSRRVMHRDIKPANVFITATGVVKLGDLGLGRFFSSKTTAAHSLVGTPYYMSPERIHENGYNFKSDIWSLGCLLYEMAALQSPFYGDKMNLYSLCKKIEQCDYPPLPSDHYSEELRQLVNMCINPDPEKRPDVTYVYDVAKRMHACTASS
Chain of Casein kinase II subunit alpha (Homo sapiens) (P68400 whole entry, looked up): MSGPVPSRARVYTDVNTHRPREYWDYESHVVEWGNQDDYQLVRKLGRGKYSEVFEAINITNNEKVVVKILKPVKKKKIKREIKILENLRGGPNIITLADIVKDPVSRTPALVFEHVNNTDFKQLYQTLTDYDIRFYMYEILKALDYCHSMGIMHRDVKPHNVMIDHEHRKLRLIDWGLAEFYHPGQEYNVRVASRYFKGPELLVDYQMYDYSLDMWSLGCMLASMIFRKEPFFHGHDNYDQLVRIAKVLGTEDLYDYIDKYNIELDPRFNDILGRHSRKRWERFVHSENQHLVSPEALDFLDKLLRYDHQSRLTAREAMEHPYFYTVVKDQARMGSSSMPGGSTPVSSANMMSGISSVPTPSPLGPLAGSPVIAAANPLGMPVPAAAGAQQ
Chain of Serine/threonine-protein kinase Nek6 (Homo sapiens) (Q9HC98 whole entry): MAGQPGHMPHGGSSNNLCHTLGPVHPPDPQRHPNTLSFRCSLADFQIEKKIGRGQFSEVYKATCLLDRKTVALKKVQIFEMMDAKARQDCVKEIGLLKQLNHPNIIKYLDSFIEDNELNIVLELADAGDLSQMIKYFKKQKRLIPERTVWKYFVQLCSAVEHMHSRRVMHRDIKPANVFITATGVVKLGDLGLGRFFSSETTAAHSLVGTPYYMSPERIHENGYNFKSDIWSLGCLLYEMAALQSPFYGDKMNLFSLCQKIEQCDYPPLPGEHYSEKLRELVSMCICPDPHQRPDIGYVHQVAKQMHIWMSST
Chain of Sphingosine kinase 1 (Homo sapiens) (Q9NYA1 whole entry): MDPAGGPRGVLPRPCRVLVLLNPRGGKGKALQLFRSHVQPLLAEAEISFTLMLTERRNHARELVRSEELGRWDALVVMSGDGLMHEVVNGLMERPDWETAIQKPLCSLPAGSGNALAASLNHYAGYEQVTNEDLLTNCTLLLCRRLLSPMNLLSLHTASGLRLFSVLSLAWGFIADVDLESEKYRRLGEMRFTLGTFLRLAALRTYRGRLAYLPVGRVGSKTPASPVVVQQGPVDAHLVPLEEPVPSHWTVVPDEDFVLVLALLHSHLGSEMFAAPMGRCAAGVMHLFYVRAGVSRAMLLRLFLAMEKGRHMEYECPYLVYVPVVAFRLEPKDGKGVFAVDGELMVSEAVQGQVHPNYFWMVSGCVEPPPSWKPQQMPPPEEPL

## COc1ccc(-c2nn3ncccc3c2-c2ccnc(Nc3cccc(C(F)(F)F)c3)n2)cc1
[1]
  inhibition: 1.42%
[2]
  inhibition: -1.04%
[3]
  inhibition: -0.08%
[4]
  inhibition: 6.68%
[5]
  inhibition: 1.12%
[6]
  inhibition: 3.17%
[7]
  inhibition: 8.21%
[8]
  inhibition: 3.3%
[9]
  inhibition: 4.64%
[10]
  inhibition: 4.96%
[11]
  inhibition: 4.37%
[12]
  inhibition: 1.37%
[13]
  inhibition: 0.9%
[14]
  inhibition: 4.06%
[15]
  inhibition: 1.46%
[16]
  inhibition: -1.61%
[17]
  inhibition: 1.08%
[18]
  inhibition: 1.12%
[19]
  inhibition: 2.05%
[20]
  inhibition: 6.48%
